Measurements published in PubChem BioAssay AID1159580 (chemical genetic matrix, 2015).
In all, about 5,500 compounds went through this assay and about 2,000 (36%) were called active. Another 18% or so got no clear call; they are omitted. Cut-off read from the data, not from the text of the source: active = normalized growth mostly below about 0.91 (no sharp cut-off); inconclusive = no clear call, values can overlap the other calls; inactive = mostly above about 0.92. The list shows a part of the results.

Experiment: chemical genetic growth profiling, strain panel (AID 1159580);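 note: tested at 20 µM; growth read once vehicle control cultures reached saturation at 30 °C; 1 = growth at the plate median or of vehicle wells; lower values mean less growth of the strain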
Conditions: S. cerevisiae deletion strains, growth OD

Measured: normalized growth

CC1(C)Oc2ccc3ccc(=O)oc3c2CC1O (centres undefined)
inactive: locus YAL013W, strain DEP1, stronger effect = lower value 0.994 | locus YAL021C, strain ccr4, stronger effect = lower value 1 | locus YAL026C, strain drs2, stronger effect = lower value 0.967 | locus YAL030W, strain snc1, stronger effect = lower value 0.972 | locus YBL061C, strain skt5, stronger effect = lower value 0.971 | locus YBR009C, strain hhf1, stronger effect = lower value 0.94 | locus YBR021W, strain FUR4, stronger effect = lower value 1.02 | locus YBR023C, strain chs3, stronger effect = lower value 0.984 | locus YBR171W, strain sec66, stronger effect = lower value 0.976 | locus YBR229C, strain ROT2, stronger effect = lower value 0.998 | locus YBR231C, strain swc5, stronger effect = lower value 0.976 | locus YBR279W, strain paf1, stronger effect = lower value 0.987 | locus YCL011C, strain gbp2, stronger effect = lower value 0.963 | locus YCL016C, strain dcc1, stronger effect = lower value 0.988 | locus YCL029C, strain bik1, stronger effect = lower value 1.01 | locus YCL061C, strain MRC1, stronger effect = lower value 0.989 | locus YCL069W, strain vba3, stronger effect = lower value 0.968 | locus YCR088W, strain abp1, stronger effect = lower value 0.986 | locus YDL005C, strain med2, stronger effect = lower value 0.975 | locus YDL035C, strain GPR1, stronger effect = lower value 0.991 | locus YDL040C, strain nat1, stronger effect = lower value 0.979 | locus YDL074C, strain BRE1, stronger effect = lower value 1.01 | locus YDL101C, strain DUN1, stronger effect = lower value 0.995 | locus YDL134C, strain PPH21, stronger effect = lower value 0.974 | locus YDL185W, strain tfp1, stronger effect = lower value 1.02 | locus YDL192W, strain arf1, stronger effect = lower value 1.02 | locus YDR001C, strain nth1, stronger effect = lower value 0.97 | locus YDR069C, strain doa4, stronger effect = lower value 0.957 | locus YDR101C, strain arx1, stronger effect = lower value 1.02 | locus YDR137W, strain rgp1, stronger effect = lower value 0.99 | locus YDR150W, strain NUM1, stronger effect = lower value 1.01 | locus YDR159W, strain sac3, stronger effect = lower value 0.922 | locus YDR162C, strain NBP2, stronger effect = lower value 0.978 | locus YDR195W, strain ref2 0.971 | locus YDR297W, strain sur2, stronger effect = lower value 0.971 | locus YDR318W, strain mcm21, stronger effect = lower value 0.977 | locus YDR334W, strain swr1, stronger effect = lower value 0.982 | locus YDR335W, strain msn5, stronger effect = lower value 0.993 | locus YDR388W, stronger effect = lower value 1 | locus YDR392W, strain spt3, stronger effect = lower value 0.91 | locus YDR502C, strain sam2, stronger effect = lower value 0.994 | locus YEL003W, strain gim4, stronger effect = lower value 0.977 | locus YEL037C, strain rad23, stronger effect = lower value 0.982 | locus YEL061C, strain CIN8 (second series), stronger effect = lower value 0.977 | locus YEL061C, strain CIN8, stronger effect = lower value 0.992 | locus YER015W, strain faa2, stronger effect = lower value 0.968 | locus YER016W, strain bim1, stronger effect = lower value 0.996 | locus YER110C, stronger effect = lower value 1.01 | locus YER111C, strain swi4, stronger effect = lower value 0.982 | locus YER155C, strain BEM2 (second series), stronger effect = lower value 0.956 | locus YER155C, strain BEM2, stronger effect = lower value 1.01 | locus YER167W, strain BCK2, stronger effect = lower value 0.978 | locus YFR010W, strain ubp6, stronger effect = lower value 0.972 | locus YGL078C, strain dbp3, stronger effect = lower value 0.999 | locus YGL086W, strain mad1, stronger effect = lower value 1.04 | locus YGL167C, strain pmr1, stronger effect = lower value 0.961 | locus YGL173C, strain kem1, stronger effect = lower value 0.975 | locus YGL227W, strain vid30, stronger effect = lower value 0.97 | locus YGL240W, strain doc1, stronger effect = lower value 0.97 | locus YGL248W, strain PDE1, stronger effect = lower value 0.998 | locus YGL253W, strain hxk2, stronger effect = lower value 1 | locus YGR078C, strain PAC10, stronger effect = lower value 0.999 | locus YGR135W, strain pre9, stronger effect = lower value 0.978 | locus YGR252W, strain gcn5, stronger effect = lower value 0.928 | locus YHR013C, strain ard1, stronger effect = lower value 0.943 | locus YHR027C, strain rpn1, stronger effect = lower value 0.973 | locus YHR030C, strain SLT2, stronger effect = lower value 1 | locus YHR079C, strain IRE1 (second series), stronger effect = lower value 1 | locus YHR094C, strain hxt1, stronger effect = lower value 1.02 | locus YHR129C, strain ARP1, stronger effect = lower value 1 | locus YHR142W, strain chs7, stronger effect = lower value 0.996 | locus YHR200W, strain rpn10, stronger effect = lower value 1.01 | locus YIL066C, strain RNR3, stronger effect = lower value 1 | locus YIL073C, strain SPO22, stronger effect = lower value 1.02 | locus YIL125W, strain kgd1, stronger effect = lower value 1.02 | locus YIR030C, strain dcg1, stronger effect = lower value 1.01 | locus YJL092W, strain hpr5, stronger effect = lower value 0.989 | locus YJL095W, strain BCK1 (second series), stronger effect = lower value 0.996 | locus YJL095W, strain BCK1, stronger effect = lower value 0.986 | locus YJL115W, strain asf1, stronger effect = lower value 0.984 | locus YJL129C, strain trk1, stronger effect = lower value 0.977 | locus YJL134W, strain LCB3, stronger effect = lower value 1 | locus YJL154C, strain vps35, stronger effect = lower value 0.978 | locus YJL164C, strain tpk1, stronger effect = lower value 1.01 | locus YJL166W, strain qcr8, stronger effect = lower value 0.989 | locus YJL168C, strain set2, stronger effect = lower value 1.01 | locus YJL187C, strain SWE1 (second series), stronger effect = lower value 1.01 | locus YJL187C, strain SWE1, stronger effect = lower value 0.976 | locus YJR043C, strain POL32, stronger effect = lower value 0.995 | locus YKL009W, strain mrt4, stronger effect = lower value 1.01 | locus YKL068W, stronger effect = lower value 0.998 | locus YKL085W, strain MDH1 (second series), stronger effect = lower value 1.01 | locus YKL085W, strain MDH1, stronger effect = lower value 1.01 | locus YKL160W, strain elf1, stronger effect = lower value 1.02 | locus YKR001C, strain vps1, stronger effect = lower value 1.03 | locus YKR026C, strain gcn3, stronger effect = lower value 0.957 | locus YKR091W, strain srl3, stronger effect = lower value 0.965 | locus YLL001W, strain dnm1, stronger effect = lower value 0.987 | locus YLL026W, stronger effect = lower value 0.977 | locus YLL041C, strain sdh2, stronger effect = lower value 0.989 | locus YLR027C, strain aat2, stronger effect = lower value 0.982 | locus YLR039C, strain RIC1, stronger effect = lower value 0.998 | locus YLR058C, strain SHM2, stronger effect = lower value 0.992 | locus YLR102C, strain apc9, stronger effect = lower value 1.01 | locus YLR221C, strain rsa3, stronger effect = lower value 0.994 | locus YLR258W, strain gsy2, stronger effect = lower value 0.971 | locus YLR262C, strain YPT6 (second series), stronger effect = lower value 0.989 | locus YLR262C, strain YPT6, stronger effect = lower value 0.956 | locus YLR268W, strain sec22, stronger effect = lower value 1.05 | locus YLR320W, strain mms22, stronger effect = lower value 0.998 | locus YLR330W, strain CHS5, stronger effect = lower value 1 | locus YLR342W, strain FKS1 (second series), stronger effect = lower value 1.02 | locus YLR342W, strain FKS1, stronger effect = lower value 0.973 | locus YLR357W, strain rsc2, stronger effect = lower value 0.961 | locus YLR370C, strain arc18, stronger effect = lower value 0.976 | locus YLR371W, strain rom2, stronger effect = lower value 1.01 | locus YLR384C, strain iki3, stronger effect = lower value 0.976 | locus YLR418C, strain cdc73, stronger effect = lower value 0.978 | locus YML016C, strain PPZ1, stronger effect = lower value 1 | locus YML032C, strain rad52, stronger effect = lower value 0.976 | locus YML120C, strain ndi1, stronger effect = lower value 0.988 | locus YML124C, strain tub3, stronger effect = lower value 0.994 | locus YMR058W, strain fet3, stronger effect = lower value 0.979 | locus YMR078C, strain ctf18, stronger effect = lower value 1.02 | locus YMR125W, strain sto1, stronger effect = lower value 0.935 | locus YMR129W, stronger effect = lower value 0.966 | locus YMR205C, strain PFK2, stronger effect = lower value 0.941 | locus YMR223W, strain ubp8, stronger effect = lower value 0.996 | locus YMR231W, strain pep5, stronger effect = lower value 0.977 | locus YMR307W, strain GAS1, stronger effect = lower value 1.04 | locus YNL067W, strain RPL9B, stronger effect = lower value 1 | locus YNL071W, strain lat1, stronger effect = lower value 0.988 | locus YNL209W, strain ssb2, stronger effect = lower value 0.965 | locus YNL233W, strain BNI4, stronger effect = lower value 1 | locus YNL248C, strain rpa49, stronger effect = lower value 1.02 | locus YNL250W, strain rad50, stronger effect = lower value 1.01 | locus YNL271C, strain bni1, stronger effect = lower value 1.01 | locus YNL298W, strain CLA4, stronger effect = lower value 1 | locus YNL307C, strain MCK1, stronger effect = lower value 1.02 | locus YNL322C, strain KRE1 (second series), stronger effect = lower value 0.967 | locus YNR049C, strain mso1, stronger effect = lower value 0.97 | locus YNR052C, strain pop2, stronger effect = lower value 1.02 | locus YOL006C, strain TOP1, stronger effect = lower value 1.02 | locus YOL012C, strain htz1 0.905 | locus YOL147C, strain pex11, stronger effect = lower value 1 | locus YOR001W, strain rrp6, stronger effect = lower value 1.02 | locus YOR061W, strain CKA2, stronger effect = lower value 1 | locus YOR069W, strain VPS5, stronger effect = lower value 1 | locus YOR070C, strain gyp1, stronger effect = lower value 0.987 | locus YOR080W, strain dia2, stronger effect = lower value 0.975 | locus YOR083W, strain WHI5, stronger effect = lower value 1.03 | locus YOR106W, strain vam3, stronger effect = lower value 0.995 | locus YOR136W, strain idh2, stronger effect = lower value 1.01 | locus YOR144C, strain elg1, stronger effect = lower value 1 | locus YOR184W, strain ser1, stronger effect = lower value 0.988 | locus YOR265W, strain rbl2, stronger effect = lower value 0.987 | locus YOR270C, strain vph1, stronger effect = lower value 1.02 | locus YOR290C, strain snf2, stronger effect = lower value 0.924 | locus YOR316C, strain cot1, stronger effect = lower value 1 | locus YPL051W, strain arl3, stronger effect = lower value 1.02 | locus YPL078C, strain atp4, stronger effect = lower value 1 | locus YPL106C, strain sse1, stronger effect = lower value 0.95 | locus YPL240C, strain hsp82, stronger effect = lower value 0.974 | locus YPL241C, strain CIN2, stronger effect = lower value 0.996 | locus YPR119W, strain clb2, stronger effect = lower value 0.997 | locus YPR141C, strain kar3, stronger effect = lower value 1.01 | locus YPR163C, strain tif3, stronger effect = lower value 1.01 | locus YPR167C, strain met16, stronger effect = lower value 1 | strain wtn01, stronger effect = lower value 1.05
